Eight molecules from PubChem BioAssay (EPA / NIEHS) can be followed below.

As a reminder, the AC50 is the concentration at which the activity in the assay is half-maximal.

Inconclusive results are not listed. Active and inactive are the calls of the source. Rule for the calls, unless noted: active = hit-call score of the fitted dose curve at least 0.9, where 1 is the maximum; inactive = score below 0.9.

Test [1] concerns the target Hepatocyte nuclear factor 4-alpha (Homo sapiens) (UniProt P41235). The test is described as follows: ATG_HNF4a_TRANS: Attagene TRANS-FACTORIAL HepG2 Assay for human Hepatocyte Nuclear Factor 4 alpha (HNF4a) (AID 2282982; active = hit-call score of the fitted dose curve at least 0.9, where 1 is the maximum). To be noted: HepG2 HNF4a transactivation reporter, mRNA readout. Put shortly: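 Multiplexed reporter assay: transfected HepG2, 24 h exposure, total RNA → oligo(dT) RT → PCR → 6-FAM extension → HpaI digest → CE fluorescence. DMSO = negative control.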

The nature of test [2]: ATG_M_06_TRANS: Attagene TRANS-FACTORIAL HepG2 Assay for M06 Transcription Factor (Internal Marker) (AID 2282983; active = hit-call score of the fitted dose curve at least 0.9, where 1 is the maximum). To be noted: HepG2 Attagene TRANS M06 internal marker reporter. The essentials: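 Multi-reporter-transfected HepG2, 24 h treatment; reporter transcripts quantified via RT-PCR, primer-extension labelling and CE. DMSO-normalized gain-of-signal fit.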
A short description of test [3]: ATG_M_32_TRANS: Attagene TRANS-FACTORIAL HepG2 Assay for M32 Transcription Factor (Internal Marker) (AID 2282984; active = hit-call score of the fitted dose curve at least 0.9, where 1 is the maximum;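 note: transcript level of a background control reporter unit measured by RT-PCR and capillary electrophoresis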). To be noted: HepG2 Attagene TRANS M32 internal marker reporter. Put shortly:
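Cell-based TRANS-format assay in HepG2: exogenous chimeric GAL4 reporter units transiently expressed, compounds applied 24 h. Reporter mRNA detected by RT-PCR plus capillary electrophoresis; this readout is an internal background marker.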

The target in test [4] is Transcriptional activator Myb (Homo sapiens) (UniProt P10242). Nature of the test: ATG_Myb_CIS: Attagene CIS-FACTORIAL HepG2 Assay for human Myeloblastosis (Myb) Proto-Oncogene Transcription Factor (AID 2282986). To be noted: HepG2 Attagene CIS-FACTORIAL Myb reporter transcription; actives raise or lower the signal. The essentials: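 After 24 h of compound dosing, total RNA from transfected HepG2 cells is reverse-transcribed and the reporter sequences amplified, labeled and separated by capillary electrophoresis. Values come from bidirectional fitting against DMSO.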

In test [5] the target is Nuclear respiratory factor 1 (Homo sapiens) (UniProt Q16656). The test is described as follows: ATG_NRF1_CIS: Attagene CIS-FACTORIAL HepG2 Assay for human Nuclear Respiratory Factor 1 (NRF1) Orphan Gene (AID 2282987). The settings on record: HepG2 NRF1 cis-element reporter, Attagene multiplex; actives raise or lower the signal. The essentials:
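Measured: fluorescent reporter-specific RT-PCR products from transfected HepG2 cells, separated by capillary electrophoresis. Exposure lasted 24 h. Analysis used bidirectional curve fitting with DMSO as negative control.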

Test [6] in a line: ATG_NFI_CIS: Attagene CIS-FACTORIAL HepG2 Assay for human Nuclear Factor I (NFI) (AID 2282989). To be noted: HepG2 cis-regulatory reporter, NFI response element transcription; actives raise or lower the signal. Put shortly: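 Reporter transcripts were measured by RT-PCR with fluorescent primer extension and capillary electrophoresis 24 h post-treatment. HepG2 cells carried transiently transfected cis-regulated reporter constructs reporting endogenous factor activity; gain or loss fitted against DMSO baseline.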

Test [7] deals with Myc proto-oncogene protein (Homo sapiens) (UniProt P01106). Nature of the test: ATG_Myc_CIS: Attagene CIS-FACTORIAL HepG2 Assay for human Myelocytomatosis (Myc) Proto-Oncogene Transcription Factor (AID 2282990). To be noted: HepG2, Attagene cis-reporter transcription factor activity; actives raise or lower the signal. The essentials:
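Cells of the HepG2 human liver line bear multiple cis-driven reporter transcription units. Reporter mRNA after 24 h exposure is reverse-transcribed, amplified, labelled and resolved by capillary electrophoresis, with gain- or loss-of-signal fitting relative to DMSO.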

Test [8] can be described thus: ATG_NF_kB_CIS: Attagene CIS-FACTORIAL HepG2 Assay for human Nuclear Factor Kappa B (NF-kB) (AID 2282991). The settings on record: HepG2 Attagene cis-factorial NF-kB reporter mRNA; actives raise or lower the signal. Put shortly:
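Fluorescence of labelled RT-PCR products separated by capillary electrophoresis gives reporter mRNA levels from transfected HepG2 cells exposed 24 h; values are fitted in both directions relative to DMSO.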

Test [9] in a line: ATG_NRF2_ARE_CIS: Attagene CIS-FACTORIAL HepG2 Assay for human Nuclear Factor Erythroid 2 Related Factor 2 (NFR2) response to Antioxidant Response Elements (ARE) (AID 2282992). The settings on record: HepG2 Attagene ARE/NRF2 reporter, transcription factor activity; actives raise or lower the signal. Put shortly:
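Using transiently transfected HepG2 cells exposed for 24 h, reporter mRNA levels were determined by RT-PCR with fluorescent primer extension and capillary electrophoresis, analysed for gain or loss of signal against DMSO.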

A short description of test [10]: ATG_Oct_MLP_CIS: Attagene CIS-FACTORIAL HepG2 Assay for human Octamer-Binding Transcription Factor (Oct) (AID 2282993). The settings on record: HepG2 Attagene cis-factorial Oct reporter, mRNA; actives raise or lower the signal. The essentials:
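Readout is reporter transcript level from RT-PCR with fluorescent primer extension and capillary electrophoresis, fitted in both directions against DMSO. Transfected HepG2 reporter units report endogenous factor activity after 24 h dosing.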

In test [11] the target is Cellular tumor antigen p53 (Homo sapiens) (UniProt P04637). Nature of the test: ATG_p53_CIS: Attagene CIS-FACTORIAL HepG2 Assay for human p53 Transcription Factor (AID 2282994). To be noted: HepG2 p53 cis-element reporter, Attagene mRNA; actives raise or lower the signal. The essentials: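 In HepG2 cells, reporter transcription units under cis-regulatory promoters were transiently introduced. Following 24 h treatment, RNA was processed to labelled, digested cDNA fragments read by capillary electrophoresis; fitting was bidirectional versus DMSO.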

The target in test [12] is human Peroxisome Proliferator-activated Receptor alpha (PPARa), PPARA (gene 5465) (UniProt Q07869). Nature of the test: ATG_PPARa_TRANS: Attagene TRANS-FACTORIAL HepG2 Assay for human Peroxisome Proliferator-activated Receptor alpha (PPARa) (AID 2283001; active = hit-call score of the fitted dose curve at least 0.9, where 1 is the maximum). The essentials:
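Transfected HepG2 cells treated with test chemical for 24 h. RNA isolated, reverse-transcribed with oligo(dT), PCR-amplified, FAM-labelled and HpaI-digested. Fragments sized by capillary electrophoresis; gain-of-signal fit relative to DMSO.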

In test [13] the target is human Peroxisome Proliferator-activated Receptor delta (PPARd), PPARD (gene 5467) (UniProt Q03181). Nature of the test: ATG_PPARd_TRANS: Attagene TRANS-FACTORIAL HepG2 Assay for human Peroxisome Proliferator-activated Receptor delta (PPARd) (AID 2283002; active = hit-call score of the fitted dose curve at least 0.9, where 1 is the maximum). The essentials: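 Cell-based TRANS reporter: HepG2, transient MRTU transfection, 24 h exposure. Readout = reporter mRNA (RT-PCR/CE, 6-FAM). Gain-of-signal fit vs DMSO control.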

Test [14] deals with Nuclear receptor subfamily 4 group A member 2 (Homo sapiens) (UniProt P43354). The test is described as follows: ATG_NURR1_TRANS: Attagene TRANS-FACTORIAL HepG2 Assay for human Nuclear Receptor Related Protein 1 (NURR1) (AID 2282985; active = hit-call score of the fitted dose curve at least 0.9, where 1 is the maximum). To be noted: HepG2 Attagene TRANS reporter, mRNA readout. The essentials:
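Measures transcriptional activation by an exogenous NR-Gal4 chimera in transfected HepG2 liver cells. After 24 h, reporter RNA is reverse-transcribed, amplified and resolved by capillary electrophoresis; DMSO defines baseline.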

Test [15] in a line: BSK_3C_TissueFactor: BioMAP Diversity Plus: 3C Assay for Tissue Factor Biomarker Activity (AID 2282997). The settings on record: BioMAP 3C HUVEC, tissue factor biomarker readout; actives raise or lower the signal. Put shortly:
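In this endothelial system, HUVEC are treated for 24 h and Tissue Factor is assessed by ELISA, normalised to DMSO.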

Test [16] is described as follows: BSK_3C_uPAR: BioMAP Diversity Plus: 3C Assay for Urokinase-type plasminogen activator receptor (uPAR) Biomarker Activity (AID 2282998). The settings on record: BioMAP 3C HUVEC, uPAR biomarker ELISA; actives raise or lower the signal. The essentials: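 Cell-surface uPAR on HUVEC (3C system) read by ELISA at 24 h post-treatment, with DMSO as baseline and fitting in both directions. Parallel cultures stained with SRB to flag overt cytotoxicity.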

Test [17] in a line: BSK_3C_VCAM1: BioMAP Diversity Plus: 3C Assay for Vascular cell adhesion molecule 1 (VCAM1) Biomarker Activity (AID 2282999). The settings on record: BioMAP 3C HUVEC, VCAM1 ELISA, cytokine-stimulated; actives raise or lower the signal. The essentials:
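Activity fitted in both directions relative to DMSO, with ELISA measurement of the surface marker on primary HUVEC (3C) at 24 h post-treatment; parallel SRB staining (0.1% SRB, TCA-fixed, 560 nm) flagged overt cytotoxicity.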

The nature of test [18]: BSK_4H_Eotaxin3: BioMAP Diversity Plus: 4H Assay for Eotaxin 3 Biomarker Activity (AID 2283000).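 For outcome: CCL26 protein level quantified by ELISA in parallel with SRB cytotoxicity check.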 To be noted: primary human endothelial cells (HUVEC); actives raise or lower the signal. Put shortly: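 ELISA quantitation of CCL26 (Eotaxin-3) protein from chemically dosed human vascular endothelial cells at 24 h; increases and decreases both scored relative to DMSO-treated baseline.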

Chain of Nuclear receptor subfamily 4 group A member 2 (Homo sapiens) (P43354 whole entry, looked up, the tested form may be a part): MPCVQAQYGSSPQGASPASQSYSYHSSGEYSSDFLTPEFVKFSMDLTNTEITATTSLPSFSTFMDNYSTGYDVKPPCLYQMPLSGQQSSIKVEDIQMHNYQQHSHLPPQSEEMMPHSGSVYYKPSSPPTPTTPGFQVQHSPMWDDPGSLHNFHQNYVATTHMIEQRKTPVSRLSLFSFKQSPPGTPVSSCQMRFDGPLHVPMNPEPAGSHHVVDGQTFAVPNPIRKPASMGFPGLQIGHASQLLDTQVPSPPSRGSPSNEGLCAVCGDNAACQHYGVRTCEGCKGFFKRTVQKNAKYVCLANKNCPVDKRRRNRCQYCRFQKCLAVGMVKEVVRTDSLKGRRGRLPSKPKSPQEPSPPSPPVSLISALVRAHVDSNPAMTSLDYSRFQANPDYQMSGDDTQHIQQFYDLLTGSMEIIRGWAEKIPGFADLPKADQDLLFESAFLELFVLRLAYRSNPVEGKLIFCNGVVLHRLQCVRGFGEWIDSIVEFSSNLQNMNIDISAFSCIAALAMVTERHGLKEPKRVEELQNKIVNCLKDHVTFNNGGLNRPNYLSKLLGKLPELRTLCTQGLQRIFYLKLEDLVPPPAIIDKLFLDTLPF
Chain of Myc proto-oncogene protein (Homo sapiens) (P01106 whole entry, looked up): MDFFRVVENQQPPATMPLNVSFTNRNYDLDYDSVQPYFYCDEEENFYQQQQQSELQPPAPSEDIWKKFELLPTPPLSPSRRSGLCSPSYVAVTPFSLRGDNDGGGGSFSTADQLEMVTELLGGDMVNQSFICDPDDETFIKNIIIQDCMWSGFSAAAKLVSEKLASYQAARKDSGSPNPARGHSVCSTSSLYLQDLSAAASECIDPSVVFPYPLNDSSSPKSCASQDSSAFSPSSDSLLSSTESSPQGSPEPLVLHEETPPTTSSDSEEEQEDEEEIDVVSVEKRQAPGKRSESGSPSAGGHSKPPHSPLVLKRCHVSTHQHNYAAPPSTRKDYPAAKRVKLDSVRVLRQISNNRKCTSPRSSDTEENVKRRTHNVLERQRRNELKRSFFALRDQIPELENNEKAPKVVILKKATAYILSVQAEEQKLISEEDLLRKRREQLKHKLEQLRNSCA
Chain of Nuclear respiratory factor 1 (Homo sapiens) (Q16656 whole entry, looked up): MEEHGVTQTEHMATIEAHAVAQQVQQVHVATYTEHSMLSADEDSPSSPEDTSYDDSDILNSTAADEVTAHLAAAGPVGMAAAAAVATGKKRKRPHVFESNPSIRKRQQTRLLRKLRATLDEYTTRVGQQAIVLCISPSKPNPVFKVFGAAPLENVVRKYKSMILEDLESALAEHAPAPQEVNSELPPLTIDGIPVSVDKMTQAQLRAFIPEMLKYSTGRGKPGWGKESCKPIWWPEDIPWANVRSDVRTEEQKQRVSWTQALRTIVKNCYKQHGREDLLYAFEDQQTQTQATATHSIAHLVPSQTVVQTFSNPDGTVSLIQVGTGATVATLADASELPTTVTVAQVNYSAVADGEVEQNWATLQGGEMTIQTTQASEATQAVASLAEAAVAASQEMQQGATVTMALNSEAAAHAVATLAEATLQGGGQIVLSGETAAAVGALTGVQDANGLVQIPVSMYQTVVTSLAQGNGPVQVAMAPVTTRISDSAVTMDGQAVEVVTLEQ
Chain of Cellular tumor antigen p53 (Homo sapiens) (P04637 whole entry, looked up, the tested form may be a part): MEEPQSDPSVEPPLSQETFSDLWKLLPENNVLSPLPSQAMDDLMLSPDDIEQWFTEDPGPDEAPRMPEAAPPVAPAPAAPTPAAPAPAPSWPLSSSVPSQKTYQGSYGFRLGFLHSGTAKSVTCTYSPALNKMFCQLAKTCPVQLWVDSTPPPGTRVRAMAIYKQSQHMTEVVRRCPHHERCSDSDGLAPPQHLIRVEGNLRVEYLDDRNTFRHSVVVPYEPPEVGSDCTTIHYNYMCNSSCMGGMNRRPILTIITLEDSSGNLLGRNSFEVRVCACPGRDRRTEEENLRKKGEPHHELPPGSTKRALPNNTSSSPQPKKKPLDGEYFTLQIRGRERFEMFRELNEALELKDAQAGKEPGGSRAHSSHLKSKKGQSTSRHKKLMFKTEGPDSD
Chain of Hepatocyte nuclear factor 4-alpha (Homo sapiens) (P41235 whole entry, looked up): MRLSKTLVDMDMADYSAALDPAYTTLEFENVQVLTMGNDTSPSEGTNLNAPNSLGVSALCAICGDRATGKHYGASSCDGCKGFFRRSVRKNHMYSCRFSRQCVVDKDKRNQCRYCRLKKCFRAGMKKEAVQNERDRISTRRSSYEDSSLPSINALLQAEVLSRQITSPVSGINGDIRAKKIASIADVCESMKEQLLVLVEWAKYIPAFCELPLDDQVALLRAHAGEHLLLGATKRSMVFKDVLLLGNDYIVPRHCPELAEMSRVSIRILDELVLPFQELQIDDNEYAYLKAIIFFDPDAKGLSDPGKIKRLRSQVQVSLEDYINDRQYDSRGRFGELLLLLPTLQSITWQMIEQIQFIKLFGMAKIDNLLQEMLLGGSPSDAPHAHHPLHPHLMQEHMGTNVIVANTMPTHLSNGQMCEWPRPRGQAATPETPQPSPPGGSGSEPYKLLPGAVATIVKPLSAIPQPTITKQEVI
Chain of human Peroxisome Proliferator-activated Receptor delta (PPARd), PPARD (gene 5467) (Q03181 whole entry, looked up): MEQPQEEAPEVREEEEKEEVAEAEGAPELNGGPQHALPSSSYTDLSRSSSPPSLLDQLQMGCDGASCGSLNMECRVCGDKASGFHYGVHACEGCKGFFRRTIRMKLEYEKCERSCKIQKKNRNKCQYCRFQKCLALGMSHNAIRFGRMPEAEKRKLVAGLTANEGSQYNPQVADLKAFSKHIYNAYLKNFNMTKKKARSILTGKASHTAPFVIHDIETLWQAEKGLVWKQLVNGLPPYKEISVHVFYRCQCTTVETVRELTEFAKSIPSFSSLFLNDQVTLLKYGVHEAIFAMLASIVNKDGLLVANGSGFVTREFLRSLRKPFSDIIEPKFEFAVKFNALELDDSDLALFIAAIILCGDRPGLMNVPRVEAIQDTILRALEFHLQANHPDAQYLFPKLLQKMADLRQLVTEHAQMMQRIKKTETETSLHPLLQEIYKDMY
Chain of human Peroxisome Proliferator-activated Receptor alpha (PPARa), PPARA (gene 5465) (Q07869 whole entry, looked up, the tested form may be a part): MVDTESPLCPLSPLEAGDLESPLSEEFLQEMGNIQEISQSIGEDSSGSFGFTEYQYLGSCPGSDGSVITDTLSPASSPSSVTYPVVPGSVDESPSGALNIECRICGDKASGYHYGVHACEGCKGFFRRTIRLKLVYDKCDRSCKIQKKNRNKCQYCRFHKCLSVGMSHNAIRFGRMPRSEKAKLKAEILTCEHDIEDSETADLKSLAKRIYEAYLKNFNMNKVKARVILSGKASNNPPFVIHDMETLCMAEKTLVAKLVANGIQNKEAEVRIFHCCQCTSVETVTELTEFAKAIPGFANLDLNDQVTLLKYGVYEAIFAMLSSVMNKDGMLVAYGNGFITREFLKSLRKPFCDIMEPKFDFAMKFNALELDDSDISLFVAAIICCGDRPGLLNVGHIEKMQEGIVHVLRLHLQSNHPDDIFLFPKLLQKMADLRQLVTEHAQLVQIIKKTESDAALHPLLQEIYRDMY
Chain of Transcriptional activator Myb (Homo sapiens) (P10242 whole entry, looked up): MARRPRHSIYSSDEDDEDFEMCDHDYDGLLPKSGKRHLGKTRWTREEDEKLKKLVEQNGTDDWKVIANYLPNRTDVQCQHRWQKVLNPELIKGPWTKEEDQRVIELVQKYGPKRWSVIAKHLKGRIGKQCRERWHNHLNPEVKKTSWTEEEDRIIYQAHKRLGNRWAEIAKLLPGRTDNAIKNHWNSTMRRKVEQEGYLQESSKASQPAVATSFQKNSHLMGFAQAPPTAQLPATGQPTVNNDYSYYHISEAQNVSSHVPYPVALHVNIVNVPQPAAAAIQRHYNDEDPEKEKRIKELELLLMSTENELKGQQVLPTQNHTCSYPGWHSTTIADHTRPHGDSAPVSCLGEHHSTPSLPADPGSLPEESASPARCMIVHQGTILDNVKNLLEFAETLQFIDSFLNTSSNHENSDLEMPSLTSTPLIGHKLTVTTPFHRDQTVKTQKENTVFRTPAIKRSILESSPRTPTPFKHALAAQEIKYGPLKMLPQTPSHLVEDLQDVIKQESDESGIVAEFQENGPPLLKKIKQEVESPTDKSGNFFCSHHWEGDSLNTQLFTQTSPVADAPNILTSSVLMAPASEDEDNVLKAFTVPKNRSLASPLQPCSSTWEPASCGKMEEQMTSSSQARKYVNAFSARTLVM

For the molecule `CCC(=O)O`, the molecule was classed as inactive in test [1], in test [2], in test [3], in [4], in [5] and in test [6]. The outcome in test [7], in test [8], in test [9], in test [10], in test [11] and in test [12] was inactive. For the same molecule, the outcome in [13] was inactive.

With `O=C1Cc2ccccc2N1c1c(Cl)cccc1Cl`, the outcome in test [1], in test [2], in [3], in [14], in test [4] and in test [5] was inactive. Further, the molecule was called inactive in test [6], in test [7], in test [8], in test [10] and in [13]. The AC50 in test [9] was 23.2 µM (active).

With `CC1CNCC(C)O1` (stereo unspecified), the result in test [1], in test [2], in test [3], in [4], in test [5] and in test [6] was inactive. The molecule was called inactive in [7], in test [8], in test [9], in test [10], in test [11] and in test [12].

With `O=C(c1cc(O)c(O)c(O)c1)c1ccc(O)c(O)c1O`, the outcome in test [1], in test [2], in test [3], in test [14], in test [4] and in test [5] was inactive. Further, the result in [7], in test [8], in [9], in [10], in [12] and in test [13] was inactive. In addition, the AC50 in [11] was 100 µM (active).

On to `COC(=O)C(F)(F)C(F)(F)C(F)(F)C(F)(F)C(F)(F)F`, for which the molecule was called inactive in test [1], in test [2], in test [3], in test [14], in [4] and in test [5]. For the same molecule, the outcome in test [6], in test [7], in [8], in test [9], in test [10] and in test [11] was inactive. In addition, the outcome in [12] and in [13] was inactive.

As to `C=COC(=O)C(C)(C)CCCCCC`, the molecule was classed as inactive in [1], in [2], in test [3], in [14], in [4] and in test [5]. Further, the molecule was classed as inactive in test [6], in test [7], in test [8], in test [11], in test [12] and in [13]. The half-maximal activity concentration (AC50) is 142 µM (active) in test [9]; 29.9 µM (active) in test [15]; 31.3 µM (active) in test [16]; 34.4 µM (active) in [17]; 30.3 µM (active) in test [18].

With `O=C(F)C(F)(F)C(F)(F)C(F)(F)C(F)F`, the outcome in test [1], in test [2], in test [3], in test [14], in test [4] and in test [5] was inactive. Also, the call in test [6], in test [7], in test [8], in test [9], in [10] and in test [11] was inactive. Besides, the molecule was classed as inactive in [12] and in test [13].

On to `O=C(O)CCC(F)(F)C(F)(F)C(F)(F)C(F)(F)C(F)(F)F`, for which the call in test [1], in test [2], in test [3], in test [4], in [5] and in test [7] was inactive. Besides, the molecule was called inactive in test [8], in test [9], in test [10], in [11], in [15] and in test [16]. For the same molecule, the result in test [17], in test [18], in [12] and in test [13] was inactive.
